Only some compounds are listed: those with a hit (about 19% of all), similar ones and a draw of the others.
TDP1 block – blocks human tyrosyl-DNA phosphodiesterase 1; Potency, µM (doses to about 130 µM), inactives show top-dose activity change, negative = inhibition, actives largely listed as inhibitors; actives 0.28% (n = 350,000); recombinant TDP1, AlphaScreen DNA substrate cleavage; Q9NUW8; note: nearly all actives have a fitted effect of over 40% in size
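AlphaScreen read-out: signal falls as enzyme removes the 3' tyrosine-FITC from a 5'-biotinylated DNA oligo (15 nM, 5 min, RT). Enzyme was E. coli-made recombinant Tdp1 at 1 nM, exposed to compound for 15 min beforehand; beads 10 ug/ml, 10 min.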
TDP1 cell noCPT – qHTS for Inhibitors of human tyrosyl-DNA phosphodiesterase 1 (TDP1): qHTS in cells in absence of CPT | DT40 Tdp1-/- hTDP1 cells, no CPT, ATP luminescence, 48 h | Potency, µM (highest dose often 46.2 µM), inactives show at the highest dose activity change, negative = growth inhibition, usual class: inhibitors | actives 15% (n = 420,000); note: nearly all actives have a fitted effect of over 55% in size
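A cellular qHTS used chicken DT40 cells lacking endogenous Tdp1 but carrying stably transfected human TDP1. Compounds were applied without camptothecin, and cell growth kinetics were judged by ATP-dependent luminescence after ≥48 hr.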
RORg inh – ROR gamma (mouse) transcription inhibition | actives 5.4% (n = 310,000) | P51450 | Potency, µM (doses to about 53.6 µM), inactives show at the top dose activity change, negative = inhibition, most hits filed as inhibitors | Drosophila S2 Gal4-RORgamma UAS-luciferase reporter, 20 h; note: nearly all actives have a fitted effect of over 60% in size
Target sequence (P51450 whole entry, looked up, the tested form may be a part): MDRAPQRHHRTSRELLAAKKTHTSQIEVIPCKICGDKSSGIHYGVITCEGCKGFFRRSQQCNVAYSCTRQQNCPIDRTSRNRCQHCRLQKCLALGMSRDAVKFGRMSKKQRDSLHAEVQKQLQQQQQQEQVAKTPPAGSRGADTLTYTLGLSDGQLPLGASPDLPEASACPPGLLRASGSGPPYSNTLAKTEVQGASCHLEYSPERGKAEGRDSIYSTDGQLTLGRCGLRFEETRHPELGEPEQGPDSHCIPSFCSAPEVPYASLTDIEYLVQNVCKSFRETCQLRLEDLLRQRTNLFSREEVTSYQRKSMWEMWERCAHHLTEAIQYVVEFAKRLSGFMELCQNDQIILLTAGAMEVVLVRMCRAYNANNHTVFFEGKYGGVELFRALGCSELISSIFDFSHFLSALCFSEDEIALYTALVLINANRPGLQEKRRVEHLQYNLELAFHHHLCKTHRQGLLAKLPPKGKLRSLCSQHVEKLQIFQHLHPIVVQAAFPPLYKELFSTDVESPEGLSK
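Schneider cells (Drosophila), stable Gal4 DBD–ROR gamma + UAS-luc; 1 hr cmpd preincubation; Cu2+ induction 700 uM final; 20 hr ambient; luminescence.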
Gal4-VP16 FLuc – Gal4-VP16 reporter inhibition counter-screen; Drosophila S2 Gal4-VP16 UAS-luciferase, luminescence, 20 h; Potency, µM (top dose mostly 53.6 µM), inactives show at the highest dose activity, negative = inhibition, usual class: inhibitors; actives 3.5% (n = 310,000); AID 2546;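 note: Gal4-VP16 expression switched on by copper sulfate through the metallothionein promoter; nearly all actives have a fitted effect of over 50% in size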
TDP1 cell CPT – DT40-hTDP1 cell growth loss with CPT | chicken DT40 Tdp1-/-;hTDP1 cells + 20 nM CPT, ATP luminescence, 48 h | Potency, µM (doses to about 46.2 µM), for inactives: at the top dose activity change, negative = growth inhibition, hits mostly inhibitors | actives 12% (n = 420,000); note: nearly all actives have a fitted effect of over 55% in size
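Chicken DT40 Tdp1-/- cells stably complemented with human TDP1 were seeded at 400 cells/well in medium containing 20 nM camptothecin, exposed to pin-transferred compounds, and grown at 37 °C for at least 48 hr. Viability was read as ATP luminescence.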
* marks the source's active call; other numbers are inactive results; ? = inconclusive; / = not tested or not shown; [ ] = remark or other dose. Calls come from the whole dose curve; as a rule, active = well fitted curve in the direction sought with a large enough effect; inconclusive = small, poorly fitted or top-dose-only effect, or another doubt; inactive = no such curve, though single readings can be large; an effect the other way counts as inactive or inconclusive. % is set by controls: 0 for no effect and ±100 for the full control effect; potency is the fitted concentration of half-maximal effect.

SMILES	TDP1 block	TDP1 cell noCPT	RORg inh	Gal4-VP16 FLuc	TDP1 cell CPT
CC[C@]1(O)CC(O[C@@H]2CC(N(C)C)C(O)C(C)O2)c2c(cc3c(c2O)C(=O)c2c(O)cccc2C3=O)C1C(=O)OC (some centres undefined)	9%	0.58µM*	2.2µM*	4.5µM*	0.82µM*
O=NN1CCCC1c1cccnc1 (centres undefined)	5%	10%	/	/	-1%
CCOc1ccc(CN(CCc2ccc3c(c2)OCO3)Cc2cccc(Br)c2)cc1	-1%[12.3 µM]	?	/	/	2.1µM*
CC12CC[C@H]3[C@@H](CCC4(O)C[C@H](O)CCC34/C=N/NC(=O)c3ccccc3Cl)C1(O)CCC2C1=CC(=O)OC1 (some centres undefined)	4%	0%	-20%	-1%	1%
CC1=NN(Cc2c[nH]c3ccccc23)C(C)(C)C1	11%	-27%	-6%	0%[10 µM]	-6%
NS(=O)(=O)c1ccc(-c2ccc(C=C3C(=O)NC(=O)NC3=O)o2)cc1	/	-1%	5%	-4%	-25%
CCCOC(=O)c1ccccc1C(=O)OCCC	-3%	4%	14%	-20%	0%
COc1cc2c3c(c1OC)-c1cc(O)ccc1CC3NCC2 (centres undefined)	5%	?	2%	4%	-5%
CCC1C(c2ccccc2)NC(c2ccccc2)CC1(O)c1ccc(F)cc1 (centres undefined)	/	23µM*	-28%	?	?
S=c1[nH]nc(-c2ccco2)n1Cc1ccccc1	-3%	-3%	?	3%	-8%
CCCCn1c(=O)c(C=Nc2cc([N+](=O)[O-])ccc2OC)c(O)n(CCCCl)c1=O	8%	-29%	?	-9%	-22%
Cc1ccc(NC(=O)N2CCN(c3cc(-c4noc(C)n4)ccc3C)CC2)c(F)c1	4%	16µM*	/	/	?
COC1CC(C)C(OC)c2cc(O)cc(c2O)NC(=O)C(C)=CC=CC(C)C(OC(N)=O)C(C)=CC(C)C1OC (centres undefined)	/	0.15µM*	/	/	0.092µM*
c1ccc(-c2ccncc2)cc1	1%	-1%	/	/	7%
CCNC(=S)NCCC1=c2ccccc2=N/C1=C\c1c(O)n(C)c(=O)n(C)c1=O	-4%	21µM*	?	3%	?
O=C(CF)NC(NC(=S)Nc1cccc([N+](=O)[O-])c1)C(Cl)(Cl)Cl (centres undefined)	5%	?	0%	-4%	21µM*
N#Cc1ccccc1NC(=O)c1cccn(Cc2ccccc2)c1=O	-10%	15µM*	/	/	18µM*
CC(=O)Nc1ccc(CC(=O)N2CCN(Cc3ccccc3)CC2)cc1	1%	-8%	-7%	10%	4%
CCOP(=O)(Cc1ccc(C#N)o1)OCC	6%	-23%	11%	1%	17%
O=CN1CC2CC(C1)c1cccc(=O)n1C2 (centres undefined)	2%	-5%	12%	1%	2%
O=C(O)CCC1NCC2CC1CN1CCCCC21 (centres undefined)	6%[56.1 µM]	-2%	-26%	10%	-10%
Cc1nc2ccccc2c(=O)n1-c1ccccc1Cl	/	24µM*	/	/	?
O=c1oc2ccccc2cc1-c1cn2cc(Cc3ccc(F)cc3)sc2n1	4%	2.1µM*	/	/	5.2µM*
Cc1ccc(NC(=S)NC2CC3CCC(C2)N3Cc2ccco2)cc1C (centres undefined)	1%	?	14µM*	-19%	?
C=C1C=C(C(F)F)n2ncc(C(=O)NCc3ccccc3F)c2N1	/	11µM*	/	/	?
SMILES	TDP1 block	TDP1 cell noCPT	RORg inh	Gal4-VP16 FLuc	TDP1 cell CPT
CCOP(=O)(C#Cc1ccccc1)C(O)c1ccc(Br)cc1 (centres undefined)	/	?	6%	-7%	?
CCOc1ccc(C(=O)Nc2ccc3nc(SCC(=O)N4CCCC4)sc3c2)cc1	-2%	?	/	/	?
CN(C)C1(c2nnnn2CCOC(=O)Nc2ccc(Cl)cc2)CCCCC1	0%	18µM*	19%	16%	?
CC(=O)Nc1ccc(S(=O)(=O)NC(CC(=O)N2CCC3(CC2)OCCO3)C(C)C)cc1 (centres undefined)	7%	-5%	-12%	3%	-18%
COC(=O)C1=C(c2ccc(OC(F)(F)F)cc2)C[C@@H]2CC[C@H]1N2C(=O)N1CCC(C)CC1	-3%	5.8µM*	/	/	6.5µM*
C/C=C1/C[N+]2(C)CCC34C(=C(C=O)[C@H]1C[C@@H]32)Nc1ccccc14 (some centres undefined)	/	-7%	/	/	-20%
CN1c2ccc([N+](=O)[O-])cc2CC2(C(=O)NC(=O)NC2=O)C1c1ccccc1 (centres undefined)	0%	?	1%	-4%	?
COc1cc(/C=C/c2ccc3ccccc3[n+]2C)cc(OC)c1OC	/	13µM*	/	/	?
C[C@H]1CC[C@]2(NC1)O[C@H]1C[C@H]3[C@@H]4CC[C@H]5C[C@@H](O[C@@H]6O[C@H](CO)[C@H](O[C@@H]7O[C@H](CO)[C@@H](O)[C@H](O[C@@H]8OC[C@@H](O)[C@H](O)[C@H]8O)[C@H]7O[C@@H]7O[C@H](CO)[C@@H](O)[C@H](O)[C@H]7O)[C@H](O)[C@H]6O)CC[C@]5(C)[C@H]4CC[C@]3(C)[C@H]1[C@@H]2C	/	1.7µM*	/	/	1.9µM*
O=S(=O)(c1ccccc1)N1Cc2ccccc2-n2nncc2C1	/	21µM*	/	/	?
COC1C=CC23c4cc5c(cc4CN(CC2O)C3C1)OCO5 (centres undefined)	/	1.3µM*	3.2µM*	1.3µM*	2.1µM*

Source: PubChem BioAssay (National Center for Advancing Translational Sciences (NCATS))
